Experimental data reported in PubChem BioAssay AID1220 (Sanford-Burnham Center for Chemical Genomics, 2008).
The whole screen tested about 190,000 compounds, of which about 1,300 (0.68%) were called active. The list comes from a sample in which actives are over-represented; it also holds similar structures and randomly drawn compounds. Values without a mark were called inactive. No stated cut-off is given here; in the data, active means inhibition above about 50%; inactive means the rest.

target: Mannose-6-phosphate isomerase (Homo sapiens) (UniProt P34949); assay: human PMI inhibitors, high substrate, primary screen, biochemical, fluorescence intensity, high mannose 6-phosphate (AID 1220); conditions: recombinant PMI enzyme, coupled fluorescence intensity; at 20 µM; hits give high values
Sequence (P34949 whole entry, looked up): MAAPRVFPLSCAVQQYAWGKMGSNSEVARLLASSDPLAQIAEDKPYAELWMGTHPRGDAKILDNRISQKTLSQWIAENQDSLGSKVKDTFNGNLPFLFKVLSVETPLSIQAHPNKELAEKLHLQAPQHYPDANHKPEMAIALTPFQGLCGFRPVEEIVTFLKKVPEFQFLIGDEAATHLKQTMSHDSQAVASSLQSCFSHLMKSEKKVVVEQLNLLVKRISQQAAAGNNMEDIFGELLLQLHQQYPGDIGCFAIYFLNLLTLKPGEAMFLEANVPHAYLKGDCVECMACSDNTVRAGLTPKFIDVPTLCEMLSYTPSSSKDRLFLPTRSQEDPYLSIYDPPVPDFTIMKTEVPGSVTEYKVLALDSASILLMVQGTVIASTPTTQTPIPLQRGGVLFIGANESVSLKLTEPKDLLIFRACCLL

SMILES	inhibition
O=C(CCOc1ccccc1)Nc1cccc(S(=O)(=O)Nc2ccccc2Cl)c1	13.1%
COC(=O)c1nnn(-c2nc(N3CCOCC3)nc(N3CCOCC3)n2)c1C	8.7%
CCC(C)NC(=O)CO/N=C/c1ccc(C(=O)OC)cc1 (stereo not given)	23.9%
N#CCCn1c2ccccc2c2nc3ccccc3nc21	-21.1%
COc1ccc(CCNC(=O)CSc2nc3ccccc3o2)cc1	1.3%
O=[N+]([O-])c1ccc(Oc2ccc(F)cc2)c2ccncc12	17.6%
Cc1cc(C)nc(NS(=O)(=O)c2ccc(Br)s2)c1	42.1%
Cc1ccc(NCc2ccc(Cl)nc2)c(NCc2ccc(Cl)nc2)c1	-88.3%
COc1ccc(NC(=O)C2CCN(C(=O)NCc3ccccc3)CC2)cc1	13%
CCSc1nnc(-c2ccccc2N)c(=O)[nH]1	-2%
CC(=O)NC(c1ccc(C)cc1)c1cc([N+](=O)[O-])c2cccnc2c1O (stereo not given)	64.9% (active)
O=C(Cc1c(F)cccc1Cl)N1CCOCC1	-13.4%
Oc1c(C(Nc2nccs2)c2ccc(C(F)(F)F)cc2)ccc2cccnc12 (stereo not given)	24.5%
CC(C)CC[n+]1ccn(C2=C([O-])c3ccccc3C(=O)/C2=N\S(=O)(=O)c2ccccc2)c1	47%
CC(=O)N1c2ccccc2NC2=C(C(=O)CCC2)C1c1ccc(F)cc1 (stereo not given)	13.6%
Cc1ccc(/C=C2\SC(=S)N(C3CCS(=O)(=O)C3)C2=O)cc1 (stereo not given)	-2.5%
CCOP(=O)(CC(C(C)=O)C(O)c1ccccc1)OCC (stereo not given)	11.7%
CCN(CC)c1ccc(C=Nc2ccc(C#N)cc2)c(O)c1	40.4%
Cc1ccc(CN2CCCNC2=O)cc1	-2.5%
Cc1sc2ncnc(NCC(C)(C)N3CCOCC3)c2c1C	-3.6%
N#C/C(=C\c1ccc(-c2ccc(F)cc2)o1)C(=O)Nc1nc(-c2cccs2)cs1	30.8%
COCCn1c(C)cc(C(=O)CSc2nc3ccccc3o2)c1C	-1.7%
COc1ccc(N2C(=O)/C(=C\c3ccco3)N=C2SCC(=O)N(C(C)C)C(C)C)cc1Cl	2.5%
CC(C)c1ccc(C(=O)CSc2n[nH]c(-c3ccncc3)n2)cc1	4.3%

SMILES	inhibition
COc1ccccc1/C=C/C(=O)Oc1cccc2cccnc12	26.5%
O=C1CCCC2=C1C(c1ccccc1)CC(=O)N2c1ccc(F)cc1F (stereo not given)	5.4%
COc1cc(CN2CCC(C(=O)N3CCN(c4ccccc4F)CC3)CC2)ccc1O	13.4%
COc1ccc(N2CCn3c2nc2c3c(=O)n(CCCc3ccccc3)c(=O)n2C)cc1	-5.3%
COc1ccc(CNCC(O)(c2ccc(Cl)cc2)c2ccc(Cl)cc2)cc1	0%
Cc1cc2c(cc(C(=O)OCC(=O)NCc3ccco3)n2C)s1	-6.2%
O=C(NCc1ccccn1)C(=O)NCC(c1ccco1)N1CCOCC1 (stereo not given)	-8.8%
CC1(C)CC(=O)C2=C(C1)OC(N)=C(C#N)C21CCN(C(=O)OCc2ccccc2)CC1	4.4%
CCOC(=O)c1c(C)oc2c(CC(=O)c3ccccc3)c(Cl)c(O)c(O)c12	8.9%
CCOCCCNC(=S)Nc1ccc2nc(N3CCCC3)cc(C)c2c1	50.2% (active)
O=C(C1=C(c2ccccc2)C(=O)c2ccccc2C1=O)c1ccccc1	71.6% (active)
COc1ccc(N)cc1-n1c(C)ccc1C	64.2% (active)
c1ccc2c(c1)ccc1ncccc12	-5.5%
Cc1nc2ccc(NC(=O)NCCO)cc2s1	3.3%
COc1ccc(Cn2cc(C(=O)c3ccccc3)c(=O)c3cc(OC)ccc32)cc1	15.1%
CCN(CC)c1ccc(/C=N/N2CCN(Cc3ccc(C)cc3C)CC2)c(O)c1	39.8%
O=C(Nc1cccn(Cc2c(F)cccc2Cl)c1=O)NC1CCCCC1	17.3%
Cc1ccc(OCC(=O)Nc2nnc(C3CCCO3)s2)c(Br)c1 (stereo not given)	5.8%
O=S(=O)(Nc1nc2ccccc2nc1Cl)c1ccccc1	-6.6%
Cc1cc2cc(C=C(C#N)C#N)c(Cl)nc2cc1C	54.1% (active)
CC1=C(C(=O)OCC2CCCO2)C(c2coc3ccccc3c2=O)C2=C(CC(C)(C)CC2=O)N1 (stereo not given)	-4.3%
O=C(CN1CCN(c2ccccc2O)CC1)NC(c1ccccc1)c1ccccc1	15.4%
CC(On1c(-c2ccccc2)nc2ccc(Cl)cc21)C(=O)O (stereo not given)	-10.3%
Cn1ccc(C(=O)OCC(=O)Nc2cccc3ccccc23)n1	0.8%

SMILES	inhibition
CC(C)Cc1nc2oc3c(N4CCN(CCO)CC4)ncnc3c2c2c1CCCC2	2%
CC1=CC(=O)C(C(C)C)=C/C1=N/OC(=O)c1cccc([N+](=O)[O-])c1	-0.5%
CCCNS(=O)(=O)c1ccc(CCC(=O)Nc2ccc3c(c2)OCCO3)cc1	50.1% (active)
C[C@H]1CC[C@@]2(O[C@H](CCO)C[C@@H](O)[C@@H]2O)O1	12.7%
COc1ccccc1N1CCN(Cc2ccc(OC)c(OC)c2OC)CC1	-2.8%
Cc1ccc(-c2ccc(/C=N/N3C(=O)C4C5C=CC(C6CC56)C4C3=O)o2)c([N+](=O)[O-])c1 (stereo not given)	50.8% (active)
[O-]/C(=C(\C(=S)Nc1cccc2ccccc12)[n+]1ccccc1)c1cccs1	65.7% (active)
CC(C)CCC(C)N=Cc1c(O)n(Cc2ccccc2)c(=O)c2ccccc12 (stereo not given)	6.3%
O=C1c2ccccc2-c2onc3ccc(NCc4ccco4)c1c23	58.1% (active)
Cc1ccc2cccc(OCC(=O)c3cc(C)n(Cc4ccco4)c3C)c2n1	20.9%
O=C(NCCN1CCOCC1)c1ccc2ccccc2c1	-3.6%
O=C(Cc1c(Cl)cccc1Cl)NC1=NCCS1	-5.2%
O=[N+]([O-])c1ccccc1-c1ccc(C(=S)N2CCCC2)o1	18.9%
Cc1nn(-c2cccc(Cl)c2)c(Cl)c1/C=N/NC(=O)c1cccnc1	55.5% (active)
Cc1ccc2nc(N3CCN(c4ccccc4F)CC3)c(C=O)c(=O)n2c1	19.9%
Cc1ccc(NC(=S)N2CCN(S(=O)(=O)c3c(F)cccc3F)CC2)cc1C	11.5%
Cc1nn(-c2ccc(Cl)cc2)c(N)c1C(O)(CSc1nccn1C)C(F)(F)F (stereo not given)	10.3%
COc1ccc(NC(=S)NC(C)Cc2cccs2)cc1 (stereo not given)	3.7%
Cc1nc2c(C(=O)NCc3ccc4c(c3)OCO4)c[nH]n2c(=O)c1Cl	7.8%
Cc1cccc(C(=O)Oc2ccccc2-c2nnco2)c1	-9.6%
C/C(=N/OCc1ccc(Br)cc1)c1ccccn1	1.2%
Cc1cc(C(=O)CSCCCn2c(=O)[nH]c3ccccc32)c(C)n1C	-21.9%
COc1ccccc1NC(=S)NNC(=S)Nc1ccc(OC(F)F)cc1	5.4%
Cc1nn(-c2ccccc2)c2[nH]c(=O)c(CNc3ccc4c(c3)OCCO4)cc12	54.2% (active)

SMILES	inhibition
Cc1cc(C)c2cccc(N)c2n1	64% (active)
CC1CCCCC1NC(=O)CO/N=C/c1ccccc1OC(F)F (stereo not given)	5.8%
Cc1ccc(C(=O)N2CCOCC2)cc1S(=O)(=O)Nc1cccc(C)c1C	-7%
Cc1cc(O)ccc1N/C=C1\CCCC1=O	54.1% (active)
O=c1oc(-c2cccs2)nc2ccc(Br)cc12	-3%
CCOC(=O)c1c(C)oc2c1c(C(c1cccnc1)N1CCCCC1)c(O)c1ccccc12 (stereo not given)	26.9%
O=C(N/C(=C\c1ccco1)C(=O)N1CCCC1)c1cccs1	8.5%
CC(C)c1ccc(-n2nc3ccc(N)cc3n2)cc1	55.8% (active)
CCn1c2ccccc2c2cc(NC(=O)CCCN3C(=O)CCC3=O)ccc21	-9.6%
NNC(=O)COc1cccc2cccnc12	-9.1%
COCCNC(=S)Nc1cccc2cnccc12	48%
O=C1C(Cl)=C(Nc2ccccc2)C(=O)c2ccccc21	52.5% (active)
C=CCc1cc(/C=C2/NC(=S)NC2=O)cc(OC)c1O	15.3%
CCOC(=O)Cc1csc(NC(=O)NC2(C(F)(F)F)Oc3ccc(Cl)cc3O2)n1 (stereo not given)	47.9%
CC(=O)OCCNc1cc(Sc2nc3ccccc3[nH]2)c2nonc2c1[N+](=O)[O-]	26.1%
CC(NC(=S)Nc1cccc(C(F)(F)F)c1)C(C)(C)C (stereo not given)	54.2% (active)
Nc1cc(OCC(F)(F)F)cc([N+](=O)[O-])c1	-2.2%
COc1ccc([N+](=O)[O-])cc1COc1cc(C)cc2oc(=O)cc(-c3ccccc3)c12	58% (active)
CCOC(=O)c1c2c3c(cccc3[nH]c1=O)C(=O)c1ccccc1-2	-30.6%
O=C(NNc1cc(N2CCOCC2)nc(N2CCOCC2)n1)c1ccc([N+](=O)[O-])cc1	56.3% (active)
CCCS(=O)(=O)c1ccc(COC(=O)c2ccc(NC(C)=O)cc2)cc1	-0.1%
COc1ccc(/C=N/NC(=O)c2cc(C)n(-c3ccccc3)c2C)cc1OC	9.5%
OCCCNC(=S)Nc1ccc2nccnc2c1	53.9% (active)
